Assay results reported in PubChem BioAssay (NCATS).
Values joined by “and” are separate entries in the source; they are usually repeats but may differ in a detail not shown here. Identical values can stand only once. Results filed as inconclusive are left out. Active and inactive are the calls of the source. Unless noted, calls come from the whole dose curve; as a rule, active = well fitted curve in the direction sought with a large enough effect; inconclusive = small, poorly fitted or top-dose-only effect, or another doubt; inactive = no such curve, though single readings can be large; an effect the other way counts as inactive or inconclusive.

What was measured:
[1] = qHTS of pediatric cancer cell lines to identify multiple opportunities for drug repurposing: Primary screen for TC32 cells (AID 1347089); note: nearly all actives have a fitted effect of over 60% in size; note: potency is the fitted concentration of half-maximal effect
Method in brief: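 In the primary qHTS, MIPE compounds were tested at 11 concentrations (0.78 nM to 46 µM) and NPC compounds at 8 (0.59 nM to 46 µM) on TC32 cells for 48 h. CellTiter-Glo luminescence gave viability.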

[2] = qHTS of pediatric cancer cell lines to identify multiple opportunities for drug repurposing: Primary screen for DAOY cells (AID 1347090); note: nearly all actives have a fitted effect of over 55% in size; note: potency is the fitted concentration of half-maximal effect
Method in brief: (§1)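 Cell viability, CellTiter-Glo luminescence; 500-1,000 cells/well, 8- or 11-point titration, 48 h compound exposure at 37 degrees C, 5% CO2. Controls: DMSO neutral, bortezomib 2.3 µM final as positive.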

[3] = qHTS of pediatric cancer cell lines to identify multiple opportunities for drug repurposing: Primary screen for SJ-GBM2 cells (AID 1347091); note: potency is the fitted concentration of half-maximal effect
Method in brief: as §1

[4] = qHTS of pediatric cancer cell lines to identify multiple opportunities for drug repurposing: Primary screen for A673 cells (AID 1347092); note: nearly all actives have a fitted effect of over 45% in size; note: potency is the fitted concentration of half-maximal effect
Method in brief: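 48 h compound exposure, A673, 500-1,000 cells/well, 37 degrees C/5% CO2. MIPE: 11-point, 0.78 nM-46 µM; NPC: 8-point, 0.59 nM-46 µM (final). Readout CellTiter-Glo luminescence after 15 min RT.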

[5] = qHTS of pediatric cancer cell lines to identify multiple opportunities for drug repurposing: Primary screen for SK-N-MC cells (AID 1347093); note: potency is the fitted concentration of half-maximal effect
Method in brief: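 Metabolically active cells were quantified by ATP-dependent luminescence (CellTiter-Glo, 15 min at room temperature) following 48 h treatment. Cells had been plated at 500-1,000 per well and settled for 5 h beforehand.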

[6] = qHTS of pediatric cancer cell lines to identify multiple opportunities for drug repurposing: Primary screen for NB-EBc1 cells (AID 1347095); note: potency is the fitted concentration of half-maximal effect
Method in brief: (§2)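 Plated cells (500-1,000 per well, growth media) were allowed to settle for 5 hours, treated with compound dilutions for 48 hours, then lysed with CellTiter-Glo for 15 min at room temperature before luminescence reading.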

[7] = qHTS of pediatric cancer cell lines to identify multiple opportunities for drug repurposing: Primary screen for U-2 OS cells (AID 1347096); note: nearly all actives have a fitted effect of over 50% in size; note: potency is the fitted concentration of half-maximal effect
Method in brief: (§3)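 Cells (500-1,000/well) rested 5 h, then received compounds for 48 h; metabolically active cells were measured by CellTiter-Glo luminescence. Final concentrations spanned up to 46 µM (MIPE, 11-point) or 0.59 nM-46 µM (NPC, 8-point) in primary screens, 11-point in follow-ups.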

[8] = qHTS of pediatric cancer cell lines to identify multiple opportunities for drug repurposing: Primary screen for Saos-2 cells (AID 1347097); note: nearly all actives have a fitted effect of over 40% in size; note: potency is the fitted concentration of half-maximal effect
Method in brief: as §2

[9] = qHTS of pediatric cancer cell lines to identify multiple opportunities for drug repurposing: Primary screen for RD cells (AID 1347104); note: nearly all actives have a fitted effect of over 55% in size; note: potency is the fitted concentration of half-maximal effect
Method in brief: as §2

[10] = qHTS of pediatric cancer cell lines to identify multiple opportunities for drug repurposing: Primary screen for MG 63 (6-TG R) cells (AID 1347105); note: nearly all actives have a fitted effect of over 50% in size; note: potency is the fitted concentration of half-maximal effect
Method in brief: as §2

[11] = qHTS of pediatric cancer cell lines to identify multiple opportunities for drug repurposing: Primary screen for BT-37 cells (AID 1347094); note: potency is the fitted concentration of half-maximal effect
Method in brief: as §2

[12] = qHTS of pediatric cancer cell lines to identify multiple opportunities for drug repurposing: Primary screen for SK-N-SH cells (AID 1347098); note: nearly all actives have a fitted effect of over 65% in size; note: potency is the fitted concentration of half-maximal effect
Method in brief: as §3

[13] = qHTS of pediatric cancer cell lines to identify multiple opportunities for drug repurposing: Primary screen for NB1643 cells (AID 1347099); note: nearly all actives have a fitted effect of over 50% in size; note: potency is the fitted concentration of half-maximal effect
Method in brief: as §2

[14] = qHTS of pediatric cancer cell lines to identify multiple opportunities for drug repurposing: Primary screen for LAN-5 cells (AID 1347100); note: potency is the fitted concentration of half-maximal effect
Method in brief: as §3

[15] = qHTS of pediatric cancer cell lines to identify multiple opportunities for drug repurposing: Primary screen for BT-12 cells (AID 1347101); note: nearly all actives have a fitted effect of over 25% in size; note: potency is the fitted concentration of half-maximal effect
Method in brief: as §3

[16] = qHTS of pediatric cancer cell lines to identify multiple opportunities for drug repurposing: Primary screen for Rh18 cells (AID 1347102); note: nearly all actives have a fitted effect of over 65% in size; note: potency is the fitted concentration of half-maximal effect
Method in brief: as §3

[17] = qHTS of pediatric cancer cell lines to identify multiple opportunities for drug repurposing: Primary screen for OHS-50 cells (AID 1347103); note: nearly all actives have a fitted effect of over 40% in size; note: potency is the fitted concentration of half-maximal effect
Method in brief: as §3

[18] = NS1 protein of Zika virus - qHTS assay to identify small molecule inhibitors in human HEK 293 cells (AID 1347053); note: series mostly up to about 46 µM; nearly all actives have a fitted effect of over 55% in size
Method in brief: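 Following 20 h seeding, HEK 293 cells took compound, then 1 h later ZIKV MR766 (MOI = 0.5). Incubation ran 24 h at 37 C before TR-FRET detection of NS1; a drop in signal indicates inhibition.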

[19] = target: T1, Tyrosine-protein phosphatase non-receptor type substrate 1 (Homo sapiens) + Leukocyte surface antigen CD47 (Homo sapiens) (UniProt P78324+Q08722); assay: CD47-SIRPalpha protein protein interaction - LANCE assay qHTS validation (AID 1347057; active = well fitted curve in the direction sought with a large enough effect in the signal ratio, with a control signal flat, not every such curve was filed as active; the % refers to the signal ratio; note: series mostly up to about 38 µM)
T1 sequence (P78324 whole entry, looked up): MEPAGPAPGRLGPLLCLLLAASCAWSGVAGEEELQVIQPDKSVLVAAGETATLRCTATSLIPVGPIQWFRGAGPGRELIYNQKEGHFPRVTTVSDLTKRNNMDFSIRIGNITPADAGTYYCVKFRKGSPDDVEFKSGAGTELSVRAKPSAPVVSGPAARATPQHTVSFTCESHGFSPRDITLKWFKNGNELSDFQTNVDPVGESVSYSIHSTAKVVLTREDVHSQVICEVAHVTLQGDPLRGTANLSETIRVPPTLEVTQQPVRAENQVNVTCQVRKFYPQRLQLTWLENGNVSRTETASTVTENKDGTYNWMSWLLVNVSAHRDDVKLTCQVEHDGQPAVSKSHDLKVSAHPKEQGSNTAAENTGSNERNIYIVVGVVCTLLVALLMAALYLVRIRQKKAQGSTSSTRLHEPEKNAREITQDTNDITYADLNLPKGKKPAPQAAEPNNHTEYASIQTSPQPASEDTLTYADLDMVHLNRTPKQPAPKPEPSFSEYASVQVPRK
T1 sequence (Q08722 whole entry, looked up): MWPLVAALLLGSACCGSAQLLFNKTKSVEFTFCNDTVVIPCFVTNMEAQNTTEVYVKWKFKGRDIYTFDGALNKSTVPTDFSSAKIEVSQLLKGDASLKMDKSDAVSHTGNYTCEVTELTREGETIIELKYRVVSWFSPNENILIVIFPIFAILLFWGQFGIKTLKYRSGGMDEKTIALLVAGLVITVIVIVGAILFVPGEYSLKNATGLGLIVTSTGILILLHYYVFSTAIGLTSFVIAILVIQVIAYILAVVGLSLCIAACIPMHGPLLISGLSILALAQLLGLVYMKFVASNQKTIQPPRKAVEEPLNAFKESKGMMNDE
Method in brief: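 First, His-tagged CD47 and Eu-labelled anti-His antibody met the compound for 30 min; next, site-specifically biotinylated SIRPalpha was added for 30 min; finally streptavidin-APC was added before reading the TR-FRET ratio.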

[20] = target: T1, Tyrosine-protein phosphatase non-receptor type substrate 1 (Homo sapiens) + Leukocyte surface antigen CD47 (Homo sapiens); assay: CD47-SIRPalpha protein protein interaction - Alpha assay qHTS validation (AID 1347059);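 note: bead proximity luminescence from CD47 binding SIRPalpha after compound preincubation with SIRPalpha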
Method in brief: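 Binding is measured by AlphaScreen proximity: Ni-NTA acceptor beads capture His-CD47, streptavidin donor beads capture biotin-SIRPalpha. Each of three additions (SIRPalpha with compound, CD47, beads) incubates 30 min at room temperature protected from light.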

Measured: Potency

Cc1cc(OCCCc2c(C(=O)O)n(Cc3cccnc3)c3c(-c4c(COc5ccc(N6CCN([S+](C)(=O)[O-])CC6)cc5)nn(C)c4C)cccc23)cc(C)c1Cl
inactive: [1] | [7]
active: [2] 18.7 µM | [3] 23.5 µM | [4] 23.5 µM | [5] 5.9 µM | [6] 23.5 µM | [8] 18.7 µM | [9] 29.6 µM | [10] 29.6 µM

CCOC(=O)O[C@]1(C(=O)OCCl)CC[C@@H]2[C@H]3CCC4=CC(=O)C=C[C@]4(C)[C@@H]3[C@@H](O)C[C@@]21C
inactive: [1] | [2] | [3] | [4] | [5] | [11] | [6] | [7] | [8] | [12] | [13] | [14] | [15] | [16] | [17] | [9] | [10]

NC(=O)c1ccc2nc(-c3ccc(Oc4ccc(Cl)cc4)cc3)[nH]c2c1
active: [15] 2.43 µM
inactive: [18] | [3] | [6] | [7] | [8] | [12] | [13] | [10]

NC1CCC(Nc2nc(Nc3ccc(C(=O)N4CCCCC4)cc3)c3ncn(-c4cccc(F)c4)c3n2)CC1 (stereo not drawn)
inactive: [1] | [2] | [3] | [4] | [5] | [11] | [6] | [7] | [8] | [12] | [13] | [14] | [15] | [16] | [17] | [9] | [10]

CNC(=O)c1ccc2cc(C3(O)CCn4cncc43)ccc2c1 (stereo not drawn)
inactive: [1] | [2] | [3] | [4] | [5] | [11] | [6] | [7] | [12] | [13] | [14] | [15] | [16] | [17] | [9] | [10]

O=C(O)CCc1nc(-c2ccccc2)c(-c2ccccc2)o1
inactive: [19] | [20] | [1] | [2] | [3] | [4] | [5] | [11] | [6] | [7] | [8] | [12] | [13] | [14] | [16] | [17] | [9]

COc1cc2ncnc(Nc3ccc(F)c(Cl)c3)c2cc1OCCCN1CCOCC1
active: [1] 38 µM | [2] 4.29 µM | [3] 1.71 µM and 8.41 µM | [4] 1.71 µM and 21.1 µM | [5] 1.91 µM and 26.6 µM | [11] 15.7 µM and 19.5 µM | [7] 42.9 µM | [8] 13.6 µM | [12] 17.5 µM and 27.3 µM | [14] 6.05 µM | [15] 39.5 µM | [17] 8.85 µM and 17.4 µM | [9] 6.79 µM and 23.7 µM | [10] 27 µM

CO[C@H]1C=CC=C(C)C(=O)NC2=CC(=O)C(NCCN(C)C)=C(C[C@@H](C)C[C@H](OC)[C@@H](O)[C@@H](C)C=C(C)[C@@H]1OC(N)=O)C2=O
active: [1] 0.262 µM | [2] 3.72 µM | [3] 0.0526 µM | [4] 0.0743 µM | [5] 0.187 µM | [11] 385 nM | [6] 0.118 µM | [7] 0.935 µM | [8] 2.35 µM | [12] 271 nM | [13] 166 nM | [14] 0.132 µM | [15] 4.85 µM | [16] 132 nM | [17] 385 nM | [9] 0.0526 µM | [10] 18.7 µM

CCC(CC)[C@H](NC(C)=O)[C@@H]1[C@H](O)[C@@H](C(=O)O)C[C@@H]1N=C(N)N
inactive: [1] | [2] | [3] | [4] | [5] | [11] | [6] | [7] | [8] | [12] | [13] | [15] | [16] | [17] | [9] | [10]

CO[C@H]1C[C@@H]2CC[C@@H](C)[C@@](O)(O2)C(=O)C(=O)N2CCCC[C@@H]2C(=O)O[C@H]([C@H](C)C[C@@H]2CC[C@H](OP(C)(C)=O)[C@H](OC)C2)CC(=O)[C@H](C)C=C(C)[C@@H](O)[C@@H](OC)C(=O)[C@H](C)C[C@H](C)C=CC=CC=C1C
inactive: [18] | [2] | [7] | [12] | [9] | [10]

CN(C)Cc1cccc(N=C(c2ccccc2)c2c(O)[nH]c3cc(C(=O)N(C)C)ccc23)c1
active: [2] 2.96 µM | [3] 18.7 µM | [5] 14.8 µM | [11] 15300 nM | [6] 18.7 µM | [8] 11.8 µM | [12] 21500 nM | [17] 17200 nM
inactive: [1] | [7]

Cn1c(N2CCCCS2(=O)=O)nc(C(=O)NCc2ccc(F)cc2)c(O)c1=O
inactive: [1] | [2] | [3] | [5] | [11] | [6] | [7] | [12] | [13] | [14] | [15] | [17] | [9] | [10]
